The panel holds about 79,000 compounds, 15% with a hit somewhere; the sample as a whole holds those more often. Active and inactive are the calls of the source. Cut-off read from the data, not from the text of the source: active = growth inhibition above about 70%; inactive = the rest.
Assay: NCI Yeast Anticancer Drug Screen. Data for the wt2 strain (AID 169);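 note: 0% = growth of vehicle-treated yeast cultures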
Details: S. cerevisiae wt2 strain growth inhibition, active compounds read high
Protocol: Growth inhibition of yeast strains with defined genetic alterations is measured as a screen for potential anti-cancer activity. Selected strains with alterations in DNA damage repair or cell cycle control were exposed to compounds and growth inhibition was measured relative to vehicle treated controls. The strain used in this assay is wt2

Measured: growth inhibition

O=Cc1ccc(C(F)(F)F)cc1.[C-]#[O+].[C-]#[O+].[C-]#[O+].[Cr]
inactive: at 1.2 µM 3% | at 3.7 µM 8% | at 11.0 µM 23% | at 33.0 µM 39% | at 100.0 µM 33%

O=P(CCCCP(=O)(c1ccccc1)c1ccccc1)(c1ccccc1)c1ccccc1.[Cl][Sn]([Cl])([c]1ccccc1)[c]1ccccc1
active: at 33.0 µM 92% | at 100.0 µM 96%
inactive: at 1.2 µM -51% | at 3.7 µM -35% | at 11.0 µM 43%

N#Cc1ccc([Se]c2ccccc2)cc1
inactive: at 1.2 µM 10% | at 3.7 µM 13% | at 11.0 µM 6% | at 33.0 µM 28% | at 100.0 µM 63%

C/C(=N\N=C(N)N)C(CN1CCOCC1)C(c1ccccc1)c1c(O)c2ccccc2oc1=O (stereo not given)
inactive: at 1.2 µM -1% | at 3.7 µM 0% | at 11.0 µM 0% | at 33.0 µM 35%
active: at 100.0 µM 95%

Nc1nc(-c2ccccc2)c(-c2ccccc2)[se]1
inactive: at 1.2 µM -10% | at 3.7 µM -9% | at 11.0 µM -14% | at 33.0 µM -9% | at 100.0 µM -10%

O=C1NC(=S)NC(=O)C1=Cc1ccc([N+](=O)[O-])o1
inactive: at 1.2 µM -20% | at 3.7 µM -12% | at 11.0 µM 2% | at 33.0 µM -8% | at 100.0 µM 64%

Br[Se]c1ccccn1
active: at 11.0 µM 80% | at 33.0 µM 99% | at 100.0 µM 99%
inactive: at 1.2 µM 1% | at 3.7 µM 14%

O=c1oc2ccccc2c(O)c1C(c1ccc2c(c1)Cc1ccccc1-2)c1c(O)c2ccccc2oc1=O
active: at 33.0 µM 95% | at 100.0 µM 93%
inactive: at 1.2 µM -17% | at 3.7 µM -14% | at 11.0 µM 52%

From PubChem BioAssay (NCI)
